Screening results deposited in PubChem BioAssay by National Center for Advancing Translational Sciences (NCATS).
BAZ2B inh: qHTS Assay for Inhibitors of BAZ2B; 360,000 tested, 4.4% active; Potency, µM (top dose mostly 114 µM), for the others: at the highest dose activity change, negative = inhibition, hits mostly inhibitors; AlphaScreen BAZ2B-H3K14Ac peptide displacement; also: potency is read from the fitted curve at half-maximal effect; % is scaled to controls: 0 for no effect and ±100 for the full control effect; nearly all actives have a fitted effect of over 60% in size
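In this displacement format the biotinylated H3(5-23) peptide acetylated at Lys14 serves as ligand at 50 nM, with BAZ2B at 50 nM in PBS pH 7.4 containing 0.01% Tween-20. Donor and acceptor beads are 10 ug/mL final.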
HP1b chromo inh: HTS for Inhibitors of HP1-beta Chromodomain Interactions with Methylated Histone Tails; AlphaScreen HP1-beta / biotin-H3K9me3 peptide binding; Potency, µM (series often up to 114 µM), without a hit: at the highest dose activity change, negative = inhibition, actives largely listed as inhibitors; Chromobox protein homolog 1 (Homo sapiens), P83916; 390,000 tested, 0.56% active; also: potency is read from the fitted curve at half-maximal effect; nearly all actives have a fitted effect of over 70% in size
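AlphaScreen: HP1-beta (50 nM) preformed 30 min with biotin-H3(1-18)K9me3 peptide (50 nM) in PBS pH 7.4, 0.01% Tween-20. Compound added for 30 min at RT, then streptavidin donor/nickel chelate acceptor beads (10 ug/mL) for 30 min.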
JMJD2A Tudor inh: qHTS Assay for Inhibitors of JMJD2A-Tudor Domain; Potency, µM (top dose mostly 114 µM), for inactives: top-dose activity change, negative = inhibition, most hits filed as inhibitors; AlphaScreen JMJD2A-Tudor / H3K4me3 peptide binding; AID 504339, 2011; 390,000 tested, 4.4% active; also: potency is read from the fitted curve at half-maximal effect; % is scaled to controls: 0 for no effect and ±100 for the full control effect; nearly all actives have a fitted effect of over 50% in size
Target sequence (O75164 whole entry, looked up, the tested form may be a part): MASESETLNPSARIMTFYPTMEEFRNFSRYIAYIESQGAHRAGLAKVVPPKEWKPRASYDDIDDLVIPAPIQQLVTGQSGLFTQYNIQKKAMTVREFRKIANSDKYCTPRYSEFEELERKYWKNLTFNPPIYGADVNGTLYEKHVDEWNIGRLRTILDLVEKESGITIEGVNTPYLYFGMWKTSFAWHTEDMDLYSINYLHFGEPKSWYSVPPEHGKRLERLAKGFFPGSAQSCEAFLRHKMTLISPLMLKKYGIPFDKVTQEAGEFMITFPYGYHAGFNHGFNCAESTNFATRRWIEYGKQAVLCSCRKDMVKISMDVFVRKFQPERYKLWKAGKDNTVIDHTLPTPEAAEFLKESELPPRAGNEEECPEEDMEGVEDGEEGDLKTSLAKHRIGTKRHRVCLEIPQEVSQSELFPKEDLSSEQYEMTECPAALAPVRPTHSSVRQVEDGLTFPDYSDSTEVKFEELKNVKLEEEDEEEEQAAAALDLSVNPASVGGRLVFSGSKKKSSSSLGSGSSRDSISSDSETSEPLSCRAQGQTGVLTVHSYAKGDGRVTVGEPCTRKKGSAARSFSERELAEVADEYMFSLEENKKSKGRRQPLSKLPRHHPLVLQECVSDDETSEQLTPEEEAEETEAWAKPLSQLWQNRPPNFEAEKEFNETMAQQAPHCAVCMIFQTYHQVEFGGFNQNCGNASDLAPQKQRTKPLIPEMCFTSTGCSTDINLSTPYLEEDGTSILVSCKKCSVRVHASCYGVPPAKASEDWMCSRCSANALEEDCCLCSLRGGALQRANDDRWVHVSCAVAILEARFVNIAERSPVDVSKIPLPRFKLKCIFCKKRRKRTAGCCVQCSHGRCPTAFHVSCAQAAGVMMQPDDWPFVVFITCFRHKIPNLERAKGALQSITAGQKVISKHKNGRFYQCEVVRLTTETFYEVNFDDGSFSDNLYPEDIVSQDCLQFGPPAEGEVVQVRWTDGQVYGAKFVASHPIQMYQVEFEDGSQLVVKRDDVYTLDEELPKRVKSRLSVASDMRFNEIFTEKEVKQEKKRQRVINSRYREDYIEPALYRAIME
Six1-Eya2 blk: qHTS Assay for Inhibitors of the Six1/Eya2 Interaction | Homeobox protein SIX1 (Homo sapiens) + Protein phosphatase EYA2 (Homo sapiens), … | AlphaScreen GST-Six1/His-Eya2 binding, biochemical; active compounds read low | activity change, % (no concentration beside the values) | 360,000 tested, 0.56% active; in the data active = activity change below about -65%; inconclusive = mostly about -30% to -63%; also: % is scaled to controls: 0 for no effect and ±100 for the full control effect
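AlphaScreen luminescence read after one hour at 37 °C in darkness. Pin-transferred compounds met GST-Six1 and His-Eya2 protein (5X stock 250 nM/500 nM) plus glutathione donor and Ni-chelate acceptor beads (5X, 50 ug/mL).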
G9a inh: qHTS Assay for Inhibitors of Histone Lysine Methyltransferase G9a | Histone-lysine N-methyltransferase EHMT2 (Homo sapiens), Q96KQ7 | G9a H3K9 monomethylation, AlphaScreen, 2 h | Potency, µM (series often up to 102 µM), for the others: at the top dose activity, negative = inhibition, hits mostly inhibitors | 350,000 tested, 8.8% active | AID 504332, 2011; also: potency is read from the fitted curve at half-maximal effect; % is scaled to controls: 0 for no effect and ±100 for the full control effect; nearly all actives have a fitted effect of over 75% in size
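AlphaScreen read-out: biotin-H3K9 peptide (500 nM) methylation by 20 nM enzyme with 20 uM SAM, 2 h at room temperature after 15 min compound preincubation; anti-monomethyl H3K9 antibody plus donor/acceptor beads, 10 min dark.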
CtBP-E1A inh: qHTS Assay for Inhibitors of the CtBP/E1A Interaction. CtBP / adenovirus E1A interaction (AlphaScreen). AlphaScreen GST-E1A/His-CtBP binding, 1536-well; active compounds read low. activity change, % (no concentration beside the values). 340,000 tested, 0.49% active. AID 651724, 2012; in the data active = activity change below about -65%; inconclusive = mostly about -30% to -63%; also: % is scaled to controls: 0 for no effect and ±100 for the full control effect
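Homogeneous bead-based format: GST-tagged E1A captured on glutathione donor beads, His-tagged CtBP on nickel acceptor beads; compounds precede bead addition by 2 h at 37 °C.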
The depositor's hits bear a star; ? = inconclusive; · = no result shown; ! = repeats disagree; [ ] = dose if it differs, or a comment. An excerpt weighted towards active compounds, which were near 10% of everything screened. Unless noted, calls follow the shape of the dose curve; as a rule, active = well fitted inhibition curve with a large enough effect; inconclusive = small, poorly fitted or top-dose-only effect; inactive = no such curve, though single readings can be large or run the other way.

SMILES	BAZ2B inh	HP1b chromo inh	JMJD2A Tudor inh	Six1-Eya2 blk	G9a inh	CtBP-E1A inh
NN(CCO)C(=S)Nc1ccc(Cl)cc1	?	36.7%	-9.2%	0.2	11.2µM*	-3.4
CC(=O)Nc1ccc(S(=O)(=O)NCc2ccc(C)n2C)cc1	?	13.5%	-5.9%	-1.6	39.8µM*	-15.2
Cc1ccc(NC(=O)COCC(=O)Nc2ccc(C)cc2)cc1	1.6%	31.7%	-14.0%	22.3	·	·
O=C(C1=NN[C@@H]2C(=O)N(c3cccc(F)c3)C(=O)[C@H]12)c1ccc2ccccc2n1	-36.6%	46.3%	-25.7%	2.9	?	-22.4
COc1ccc(CN2C(=O)CN(S(C)(=O)=O)CC2(C)C(=O)Nc2c(C)cccc2C)cc1OC (centres undefined)	·	·	·	8.9	·	-0.4
O=C(CC(Nc1ccc(F)cc1)C(=O)O)c1ccccc1 (centres undefined)	-9.5%	41.5%	-14.4%	-8.9	10µM*	9.9
Cn1c2cc(S(C)=O)sc2c2cnn(Cc3ccccc3F)c(=O)c21 (centres undefined)	·	·	-17.8%	·	·	·
CN1CC(c2ccccn2)C2(SC(=S)N(Cc3ccccc3)C2=O)C12C(=O)Nc1ccccc12 (centres undefined)	14.1µM*	?	22.4µM*	-75.9*	·	-76.1*
CC(=O)Nc1c2c3c(cccc3n(C)c1=O)C(=O)c1ccccc1-2	-9.3%	23.7%	-17.2%	-12.6	46.1%[59 µM]	-3.0
CCC(C)NC(=O)C1CCC(CNS(=O)(=O)c2ccc(Cl)cc2)CC1 (centres undefined)	3.5%	35.7%	-15.7%	·	-15.0%[59 µM]	·
CN(C)S(=O)(=O)c1ccc(C(=O)NCc2ccccc2)cc1	·	15.8%	3.1%	9.0	-5.0%[59 µM]	3.2
CCOc1cc(C(=O)OCC(=O)N(C)c2ccccc2)cc(OCC)c1OCC	7.0%	40.9%	2.5%	9.0	-0.9%	4.4
CCOC(=O)C1=C(CN(CC)Cc2ccccc2)NC(=O)NC1c1ccc(OC(C)C)cc1 (centres undefined)	·	15.1%	-28.3%	·	?	·
CCC1CCCCN1C(=S)NC(=O)c1ccc([N+](=O)[O-])cc1 (centres undefined)	70.8µM*	-13.0%	?	1.0	?	3.9
COc1ccccc1NC(=O)C1=C(C)NC(=O)NC1c1ccccc1[N+](=O)[O-] (centres undefined)	·	-9.6%	-27.5%	4.8	12.6µM*	2.4
Cc1ccc(CCNC(=O)Cn2nc(-c3ccc(C)cc3)ccc2=O)cc1	-9.0%	1.7%	-26.3%	·	-1.7%[59 µM]	·
C=CCN1C(=O)C(CC(=O)O)SC1=Nc1ccc(C)cc1 (centres undefined)	-0.1%	37.8%	-12.3%	2.8	20.2%	5.6
COc1ccccc1NC(=O)CCN1C(=O)c2ccccc2C1=O	3.0%	24.2%	1.0%	1.8	79.4µM*	11.2
O=C(O)C1=C(Nc2ccccc2)OCC1=O	-0.6%	24.0%	?	9.1	39.8µM*	-6.0
COc1ccc(/C=N\NC(=O)c2cc(O)c(O)c(O)c2)cc1COc1ccc(C(=O)OCC(C)C)cc1	56.2µM*	-7.1%	?	-28.4	22.4µM*	·
COc1ccc(-c2oc3c(CC=C(C)C)c(O[C@H]4OC(CO)C(O)C(O)C4O)cc(O)c3c(=O)c2O[C@@H]2OC(C)C(O)C(O)C2O)cc1 (some centres undefined)	·	·	·	·	-33.4%[2.33 µM]	·
CCOC(=O)C(=NCCOC)NNc1cc(Cl)ccc1Cl	?	14.8%	?	-1.0	39.8µM*	·
O=C(NCc1ccccc1F)Nc1ccc([N+](=O)[O-])cc1	-9.6%	10.3%	-13.7%	-6.6	-44.2%	3.4
Cc1cc(=O)[nH]c2[nH][nH]c(=O)c12	·	8.1%	6.31µM*	-5.3	·	0.8
CC(C)(C)OC(=O)NCCC(=O)N/N=C/c1ccc2ncccc2c1	-10.9%	7.0%	-1.7%	?	-39.0%	-20.2
SMILES	BAZ2B inh	HP1b chromo inh	JMJD2A Tudor inh	Six1-Eya2 blk	G9a inh	CtBP-E1A inh
CC12CCC=CC1C(c1ccc3ccccc3c1Br)N(Cc1ccccc1)C2=O (centres undefined)	·	29.2%	-26.2%	·	·	·
COc1cccc(/C=N/Nc2ncnc3scc(-c4ccccc4)c23)c1OC	-27.0%	27.2%	?	8.3	50.1µM*	0.0
CCN1/C(=C/c2ccc3ccccc3[n+]2CCCS(=O)(=O)[O-])C=Cc2cc(C)ccc21	44.7µM*	-14.6%	-10.6%	-20.6	10µM*	?
CCOC(=O)CCn1nc(C)c2c(C)n(-c3ccccc3)nc2c1=O	-2.6%	33.0%	2.3%	·	4.8%[59 µM]	·
O=C(CSc1ncn[nH]1)N1CCCCC1	-10.0%	31.9%	3.5%	0.7	·	3.5
Cc1cc(C)nc(SCC(=O)OC(C)C(=O)Nc2ccccc2)n1 (centres undefined)	-12.7%	21.6%	-8.8%	-1.4	71.5%	0.6
O=C(Nc1cc(S(=O)(=O)N2CCOCC2)ccc1N1CCCCC1)c1ccccc1	-0.9%	22.3%	-21.1%	-0.8	-14.1%[59 µM]	-2.7
CCOc1ccc(-n2c(-c3ccco3)n[nH]c2=S)cc1	?	?	5.62µM*	2.2	3.16µM*	3.9
C=CCn1c(Cc2ccccc2)nnc1SCc1nc2ccccc2c(=O)[nH]1	2.9%	54.5%	-4.2%	8.3	50.1µM*	-6.3
CC(=O)O/N=C1\C(=O)N(Cc2ccc(C)cc2)c2ccccc21	-28.5%	0.9%	-31.9%	-2.0	50.1µM*	-17.7
COc1cc(/C=C2\C(=O)N(c3cccc(C(=O)O)c3)N=C2C)ccc1OCc1ccccc1	·	·	·	-5.4	·	-14.1
O=C(NC(=O)c1ccc(Cl)cc1)Nc1cc(N2CCCCC2)ncn1	·	-18.5%	79.4µM*	0.9	·	0.4
C=CCOc1ccc(C2C(C(=O)c3ccc(C)o3)=C(O)C(=O)N2Cc2cccnc2)cc1 (centres undefined)	-8.6%	5.2%	?	-0.4	39.8µM*	-11.5
CC(=O)C1=C(O)C(=O)N(Cc2ccco2)C1c1ccc2c(c1)OCO2 (centres undefined)	-6.6%	12.7%	-28.9%	0.9	50.1µM*	5.4
CCCCCCSc1cc(-c2nc3cnccn3c2NCCCC)ccc1OC	·	74.0%	?	18.0	·	26.6
COc1ccccc1C1NC(=O)CS1 (centres undefined)	·	8.1%	-9.7%	1.9	12.1%[59 µM]	1.5
COCCCNC(=O)c1ccc(N2CCCC2)c(NS(=O)(=O)c2ccc(C)cc2)c1	?	35.3%	-35.8%	-2.7	7.94µM*	4.6
O=[N+]([O-])c1ccc(CSc2ccc(S(=O)(=O)N3CCOCC3)cn2)cc1	-26.7%	7.0%	-23.4%	-20.6	20µM*	-2.6
COc1ccc(NC(=O)c2ccc(-c3ccccc3C(F)(F)F)o2)cc1	7.8%	35.2%	-12.9%	7.2	70.8µM*	10.7
